Measured values from PMC4336329 (PLoS ONE, 2015).
Among all 310,000 compounds or so, about 14,000 (4.5%) showed an effect of 50% or more. The effect is printed as a negative number. What follows is part of a selection rich in strong results, with near analogues and random picks from the rest.

target: human ether-à-go-go-related gene (hERG) potassium channel (human, UniProt Q12809); assay: primary screen, population patch clamp on CHO cells stably expressing hERG; higher = less effect of the substance
Sequence (Q12809 whole entry, looked up): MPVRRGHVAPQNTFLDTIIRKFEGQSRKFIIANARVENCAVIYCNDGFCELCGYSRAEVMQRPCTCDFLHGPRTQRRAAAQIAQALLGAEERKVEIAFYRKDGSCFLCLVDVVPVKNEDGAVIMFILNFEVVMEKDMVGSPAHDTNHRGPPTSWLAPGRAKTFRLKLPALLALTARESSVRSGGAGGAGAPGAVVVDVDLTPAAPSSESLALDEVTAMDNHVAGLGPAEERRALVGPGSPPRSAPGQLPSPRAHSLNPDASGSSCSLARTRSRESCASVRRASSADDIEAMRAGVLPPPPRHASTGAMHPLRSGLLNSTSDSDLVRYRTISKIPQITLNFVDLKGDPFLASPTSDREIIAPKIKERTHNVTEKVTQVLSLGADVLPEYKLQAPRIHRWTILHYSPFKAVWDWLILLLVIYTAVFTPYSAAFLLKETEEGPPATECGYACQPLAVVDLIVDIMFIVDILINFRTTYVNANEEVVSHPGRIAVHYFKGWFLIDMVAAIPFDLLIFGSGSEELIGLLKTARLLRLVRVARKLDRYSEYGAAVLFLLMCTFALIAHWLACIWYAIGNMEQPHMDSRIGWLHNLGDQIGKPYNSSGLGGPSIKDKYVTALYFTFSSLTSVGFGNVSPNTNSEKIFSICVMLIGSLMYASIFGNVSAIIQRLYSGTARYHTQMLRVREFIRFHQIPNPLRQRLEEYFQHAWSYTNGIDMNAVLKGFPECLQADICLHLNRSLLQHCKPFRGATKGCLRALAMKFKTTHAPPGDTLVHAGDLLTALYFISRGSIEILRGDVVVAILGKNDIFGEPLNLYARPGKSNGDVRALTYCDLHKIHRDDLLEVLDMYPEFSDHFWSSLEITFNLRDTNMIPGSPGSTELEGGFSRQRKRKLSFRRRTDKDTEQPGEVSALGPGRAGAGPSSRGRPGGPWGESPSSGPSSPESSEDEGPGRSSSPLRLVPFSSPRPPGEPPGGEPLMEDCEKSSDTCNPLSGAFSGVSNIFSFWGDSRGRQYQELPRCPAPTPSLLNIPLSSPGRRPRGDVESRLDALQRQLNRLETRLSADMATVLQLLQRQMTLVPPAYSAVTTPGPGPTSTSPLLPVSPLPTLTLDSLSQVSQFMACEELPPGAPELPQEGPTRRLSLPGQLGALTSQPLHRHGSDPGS
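Note: peak tail current of the secondary pulse compared with the same well before compound.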

Row | SMILES | hERG current change (%, negative = inhibition) at 10uM
1 | Cc1nc(Nc2ccc(C(=O)O)cc2)nc(Nc2ccc(C(=O)O)cc2)c1[N+](=O)[O-] | 15.3%
2 | Cl.O=C1CSC(c2ccccc2F)N1CCN1CCCCC1 (stereo not drawn) | -10.6%
3 | COC(=O)C1CN(C(=O)COc2cccc(C)c2C)c2ccccc2O1 (stereo not drawn) | -6.63%
4 | O=C(CCCNS(=O)(=O)c1cccc2nsnc12)NCc1ccc(Cl)cc1 | -37.9%
5 | CCCCn1c(N)c(N(CCOC)C(=O)C2CC(=O)N(c3cccc(SC)c3)C2)c(=O)[nH]c1=O (stereo not drawn) | 14.4%
6 | CCOc1ccc(OCC(O)CN2CCc3ccccc3C2)cc1.Cl (stereo not drawn) | -66.3%
7 | COCCn1nnnc1CN1CCN2CCCC2C1.Cl (stereo not drawn) | 3.16%
8 | O=C(NCCNc1ccnc2cc(Cl)ccc12)c1ccccc1F | -66.4%
9 | COc1cccc(-n2c(CN3CCN(C)CC3)nc3ccc([N+](=O)[O-])cc3c2=O)c1 | -33.1%
10 | CCN(CC)CCCC(C)NC(=O)c1ccc(C(F)(F)F)cc1.Cl (stereo not drawn) | -7.01%
11 | COc1ccccc1N1CCN(Cc2ccc(Cl)cc2Cl)CC1 | -12.7%
12 | CCOC(=O)C1(CC2CCCCO2)CCN(C(=O)Nc2ccccc2)CC1 (stereo not drawn) | 12%
13 | Cc1occc1-c1nnc(SCC(=O)Nc2ccc3c(c2)OCO3)n1CC1CCCO1 (stereo not drawn) | -2.13%
14 | Cc1ccc(C(=O)c2cn[nH]c2-c2ccccc2O)cc1 | 14.4%
15 | CCOc1ccc(Nc2c3ccccc3nc3ccccc23)cc1 | -42.4%
16 | Cc1ccc(OCc2ccc(C(=O)N3CCOCC3)cc2)cc1C | -12.7%
17 | CCOC(=O)C1(CCOc2ccccc2)CCN(Cc2ccc(OC)c(COC)c2)CC1 | -80.2%
18 | Oc1ccc2ccccc2c1CN1CCN(C/C=C/c2ccccc2)CC1 | 14%
19 | O=C(CN1CCC(NC(=O)Nc2ccccc2)CC1)Nc1cccc([N+](=O)[O-])c1 | -40.6%
20 | CCn1c(=O)c(C(=O)CN2CC(C)OC(C)C2)c(N)n(Cc2ccccc2)c1=O (stereo not drawn) | -32.6%
21 | O=C(Nc1ccccc1F)Nc1cc(S(=O)(=O)N2CCOCC2)ccc1N1CCCC1 | -19%
22 | O=C(c1ccc(S(=O)(=O)N2CCOCC2)cc1)N1CCc2ccccc2C1 | -4.25%
23 | CN1CCc2c(sc(NC(=O)CS(=O)(=O)c3ccccc3)c2C(N)=O)C1.Cl | -23.4%

Row | SMILES | hERG current change (%, negative = inhibition) at 10uM
24 | COc1cc2[nH]c(=O)n(CCCCCC(=O)N3CC=C(c4ccccc4)CC3)c(=O)c2cc1OC | -20%
25 | O=[N+]([O-])c1cccc(S(=O)(=O)c2ccc(NCCO)c([N+](=O)[O-])c2)c1 | -51%
26 | Nc1nc(SCC(=O)Nc2ccc(Oc3ccccc3)cc2)n[nH]1 | -4.09%
27 | CCCc1c(C)c2cc(C)ccc2[nH]c1=O | -25.3%
28 | COc1ccc(N2CCN(C(=O)c3cccc(F)c3)CC2)c([N+](=O)[O-])c1 | -73.2%
29 | CCCCCCCCCCCCCCCC[n+]1cccc2ccccc21.[I-] | -71.2%
30 | COc1ccccc1Oc1ccc(S(=O)(=O)N2CCCC2)cc1 | -77.3%
31 | CN(CCOc1ccc(Cl)cc1)C(=O)C1CCN(C(=O)c2ccc(F)cc2)CC1 | -69.9%
32 | CC(C)N1CCc2c(sc(NC(=O)CCS(=O)(=O)c3ccccc3)c2C(N)=O)C1.Cl | -26%
33 | COc1cc(OC)c2c(-c3ccccc3)cc(=O)oc2c1C(CCN1CCCC(C)C1)c1ccc2c(c1)OCO2 (stereo not drawn) | -48.8%
34 | Cc1ccccc1C(=O)NC1CCN(CC(=O)Nc2ccc3c(c2)OCO3)CC1 | -47.3%
35 | CCOc1ccc(S(=O)(=O)N2CCOCC2)cc1NC(=O)CN1C(=O)NC(C)(c2ccccc2)C1=O (stereo not drawn) | -52.6%
36 | Cc1cc(=O)oc2cc(OCC(=O)OC(C)C(=O)NC3CCCC3)ccc12 (stereo not drawn) | 2.63%
37 | CCCCOC(=O)NC(NCC(O)c1ccccc1)(C(F)(F)F)C(F)(F)F (stereo not drawn) | 6.78%
38 | O=C(CCn1cnnn1)Nc1cccc(F)c1 | 21.3%
39 | COc1ccc(C(=O)N2CCN(c3cccc(Cl)c3)CC2)cc1S(=O)(=O)NC1CC1 | -63.5%
40 | O=C(NCCCn1ccnc1)/C(=C\c1cccs1)NC(=O)c1ccco1 | -45.1%
41 | O=C1CCc2cc(S(=O)(=O)NC3CCCCC3)ccc2N1 | -19.3%
42 | O=C(/C=C/c1cccc([N+](=O)[O-])c1)N1CCN(c2ccccn2)CC1 | -41.2%
43 | Cc1ccc(C2=NS(=O)(=O)N(C)C(C(=O)NCc3ccco3)=C2)cc1 | -58.4%
44 | Cc1ccsc1C(=O)C1CCCN(Cc2cccn2-c2ccccn2)C1 (stereo not drawn) | -75.8%
45 | CCOC(=O)C1CCCN(C(=O)c2cccc(S(=O)(=O)N3CCOCC3)c2)C1 (stereo not drawn) | 15.6%
46 | CC1(C)CC(=O)C=C(c2cccc3c2oc2ccccc23)C1 | -2.67%

Row | SMILES | hERG current change (%, negative = inhibition) at 10uM
47 | C=CCc1cc(OC)ccc1OCCN1CC(C)OC(C)C1.O=C(O)C(=O)O (stereo not drawn) | -9.85%
48 | Cc1cc(C)c(C)c(OCCCCN2CCCCC2)c1 | -52.5%
49 | Cc1c(OC(C)C(=O)NCCCN2CCOCC2)ccc2c1oc(=O)c1ccccc12 (stereo not drawn) | 6.19%
50 | Cc1csc(SCC(=O)Nc2cccc3nsnc23)n1 | -14.8%
51 | COC(=O)c1c(C)[nH]c(C)c1-c1ccccc1 | -5.37%
52 | COc1ccc(-c2cc(C)no2)cc1S(=O)(=O)N(C)c1ccc(C)c(C)c1 | -1.83%
53 | Cc1cc(C)cc(-n2c(C)cc(/C=C3\C(=N)N4N=C(CC(C)C)SC4=NC3=O)c2C)c1 | 5.86%
54 | Cc1ccc(C(=O)C2=C(O)C(=O)N(Cc3cccnc3)C2c2cccc([N+](=O)[O-])c2)o1 (stereo not drawn) | -9.76%
55 | CCN1C(=NCCc2cccnc2)N[C@@H](c2ccccc2)C(C(=O)OC)=C1C | -51.2%
56 | O=C(Nc1cccc(F)c1)C1CCN(C(=O)c2ccc(Cl)cc2)CC1 | -49.4%
57 | CN(CCOc1ccccc1)CC(O)COc1ccccc1 (stereo not drawn) | 10.8%
58 | Cc1ccsc1C(=O)C1CCCN(Cc2cnc(N(C)C)s2)C1 (stereo not drawn) | -9.23%
59 | CN(c1ccccc1)S(=O)(=O)c1cccc(C(=O)NCc2ccccc2CN2CCCC2)c1 | -74.6%
60 | COc1ccc(N(Cc2ccccc2)N=O)cc1 | -23.3%
61 | CC(C)CNC(=S)N1CCC(c2nc(-c3ccc(F)cc3)no2)CC1 | -59.1%
62 | CN(CCc1ccccc1)C1CCCN(C(=O)Cn2cccn2)C1 (stereo not drawn) | -1.49%
63 | OC(COc1ccc2ccccc2c1)CN1CCCC1 (stereo not drawn) | -19.1%
64 | CCN1CCN(c2c(Cl)cccc2NC(=O)c2ccc3nsnc3c2)CC1 | -49.5%
65 | CCOC(=O)c1cnc(SC)nc1Oc1cccc(NS(=O)(=O)c2ccccc2)c1 | 16.1%
66 | C=CCn1c(=O)c2ccccc2n2c(SCC(=O)Nc3sc(C(=O)N(CC)CC)c(C)c3C(=O)OCC)nnc12 | -52.3%
67 | CC(=O)Nc1ccc(S(=O)(=O)N2CCN(Cc3ccncc3)CC2)cc1 | -8.67%
68 | Cn1cnc(S(=O)(=O)N2CCN(c3ccccc3)CC2)c1 | 17.3%
69 | Cc1cc(C)cc(Oc2ccc(N)cc2)c1 | -15.1%

Row | SMILES | hERG current change (%, negative = inhibition) at 10uM
70 | COc1cccc(OC)c1OCCCCN1CCCC1 | -2.47%
71 | O=[N+]([O-])c1cccc(CN2CCN(c3ncccn3)CC2)c1 | -1.26%
72 | COC(=O)c1c(-c2c(Cl)cccc2Cl)noc1C(=O)NNC(=O)N(C)C | 4.36%
73 | COCCCn1c(=O)c2sccc2n2c(CCCC(=O)NCc3cccc(OC)c3)nnc12 | -6.59%
74 | Clc1ccc(/C=N/Nc2nn[nH]n2)cc1 | 12.6%
75 | C=CCN=C1N[C@@H](c2ccccc2)C(C(=O)OC)=C(C)N1CC | 1.27%
76 | CCc1ccc(C(=O)CN(C#N)c2nc(C)cc(C)n2)cc1 | -75.6%
77 | O=S(=O)(c1ccc(OCC(O)CN2CCc3ccccc3C2)cc1)N1CCOCC1 (stereo not drawn) | -4.43%
78 | CC(C)Sc1nc2ccccc2n2cnnc12 | -6.25%
79 | CCCCN(C)CCNC(=O)c1ccc2c(c1)NC(=O)C(N1CCCCC1)S2 (stereo not drawn) | 2.48%
80 | CC(Oc1ccc(-c2ccccc2)c(F)c1)c1ccn(S(=O)(=O)c2ccc(Br)cc2)n1 (stereo not drawn) | 7.43%
81 | CCn1c(SCC(=O)Nc2ccc(C(C)=O)cc2)nc2nc3c(cc2c1=O)CCCC3 | -20.5%
82 | O=C(Nc1ccccc1)c1cccn(Cc2ccccc2)c1=O | 13.7%
83 | COc1ccccc1NC(=O)/C(=C/c1ccncc1)NC(=O)c1ccccc1 | -10.6%
84 | CCOC(=O)N1CCN(C(=O)/C=C/c2ccc(C(C)(C)C)cc2)CC1 | -26.1%
85 | CCn1c(SCC(=O)Nc2ccc(OC)cc2)nc2nc3c(cc2c1=O)COC(C)(C)C3 | -72.6%
86 | Cl.Nc1nc(Nc2cccc(F)c2)nc2ccccc12 | -19.3%
87 | O=C(NC1CCCCC1)C(c1ccncc1)N(Cc1ccccc1)C(=O)c1ccc(-c2ccccc2)[nH]1 (stereo not drawn) | 4.6%
88 | Cn1c(Cc2ccccc2)nnc1SCc1nc2ccccc2c(=O)[nH]1 | -1.69%
89 | COc1ccc2nc3c(c(-c4ccccc4)c2c1)CCC3 | -5.34%
90 | Cc1cc(C)n2nc(C(=O)OC(C)C(=O)c3ccccc3)nc2n1 (stereo not drawn) | 17.9%
